Among the data in PubChem BioAssay (NCI) are growth values, retold here.

Each structure is given as a SMILES string. The panel holds about 83,000 compounds, 20% with a hit somewhere; the sample as a whole holds those more often.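 Method: cells in 96-well plates; compound added at one concentration; 48 h incubation; percent growth measured; values under 10 scored active.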 A number with no mark means an inactive call. The source made the active and inactive calls.

The test concerns MDA-MB-468 breast. The test is described as follows: NCI-60 one-dose screen, 48 h (100 = growth as untreated, 0 = no growth, -100 = all killed). To be noted: 10 µM unless noted.
For the compound `CCCCCOC(=O)c1ccc(NC(=O)CNCC(C)C)cc1`, the growth was 102%.
Turning to `Cc1cccc2c1O/C(=C\c1ccc([N+](=O)[O-])o1)C2=O`, the growth was -58.1% (active).
In the case of `Fc1cccc(-c2[nH]nc3nc(Nc4cccnc4)sc23)c1` it was 11.9%.
